As usually defined, the AC50 is the concentration at which the activity in the assay is half-maximal.

“And” between values parts separate entries of the source, which are not always exact repeats. Identical values can stand only once. Some compounds were tested as several samples or in several runs, with calls that do not always agree. The source made the active and inactive calls. The calls were made as follows: active = hit-call score of the fitted dose curve at least 0.9, where 1 is the maximum; inactive = score below 0.9.

The assay is described as follows: ATG_MRE_CIS: Attagene CIS-FACTORIAL HepG2 Assay for human Metal Responsive Element (MRE) (AID 2282954). The note with it: HepG2 MRE cis-reporter transcription, Attagene multiplex; actives raise or lower the signal. As to the method:
ATG_CIS is a cell-based, multiplexed-readout assay that uses HepG2, a human liver cell line, with measurements taken at 24 hours after chemical dosing in a 24-well plate.ATG_MRE_CIS is one of 52 assay component(s) measured or calculated from the ATG_CIS assay. It is designed to make measurements of mRNA induction, a form of inducible reporter, as detected with fluorescence intensity signals by Reverse transcription polymerase chain reaction (RT-PCR) and Capillary electrophoresis technology.Data from the assay component ATG_MRE_CIS was analyzed into 1 assay endpoint. This assay endpoint, ATG_MRE_CIS, was analyzed with bidirectional fitting relative to DMSO as the negative control and baseline of activity. Using a type of inducible reporter, measures of mRNA for gain or loss-of-signal activity can be used to understand the reporter gene at the transcription factor-level as they relate to the gene MTF1. Furthermore, this assay endpoint can be referred to as a primary readout, because this assay has produced multiple assay endpoints where this one serves a reporter gene function. To generalize the intended target to other relatable targets, this assay endpoint is annotated to the dna binding intended target family, where the subfamily is zinc finger.
Human liver HepG2 cells are transiently transfected with multiple reporter transcription units (MRTUs) in 6-well plates using FuGene 6 reagent (Roche; 3 ml FuGene/1 mg DNA). The MRTU constructs are regulated by a cis-regulating element (promoter). […] A major difference between the CIS and TRANS system is that in CIS activities of endogenous TFs are measured, whereas the TRANS assay evaluates changes in activities of exogenous, chimeric NR-Gal4 proteins. […] At the end of 24 hour incubation, total RNA was isolated using TriZol reagent (Invitrogen). The isolated RNA is then reverse-transcribed using oligo(dT) primer and Mo-MLV reverse transcriptase (Invitrogen) with DNAse I (Ambion) treatment for 30 min. The one-tenth of the produced cDNA was amplified by PCR using Taq DNA polymerase (Invitrogen) and two reporter sequence-specific primers. The PCR products were fluorescently labeled by primer extension with 6-arboxyfluorescein (6-FAM) 5'-labeled reporter sequence-specific primer (2 min at 95 C, 20 s at 68 C and 10 min at 72 C) and these products were digested with 5U of HpaI (New England Biolabs) for 2h at 37 C. The fragments were purified using Qiaquick PCR columns (Qiagen), analyzed on an ABI 3130xL genetic analyzer (Applied Biosystems) with peak positions identified by using a set of X-rhodamine (ROX)-labeled MapMarker1000 molecular weight standards (BioVentures). The raw capillary electrophoresis data was processed using Attagraph software (Attagene).
In the case of `O=P(OCCCl)(OCCCl)OCCCl`, the outcome was inactive.
For `CCNS(=O)(=O)C(F)(F)C(F)(F)C(F)(F)C(F)(F)C(F)(F)C(F)(F)C(F)(F)C(F)(F)F`, the AC50 was 114 µM (active) and 150 µM (active); the call was inactive.
`CCCCCCCCn1sccc1=O`: the AC50 is 16.7 µM (active).
Turning to `CCCCOC(=O)c1ccccc1C(=O)OCc1ccccc1`, the call was inactive.
Consider `c1ccc(NNc2ccccc2)cc1`, for which the outcome was inactive.
The same measure, in the same setting: the value for `O=[N+]([O-])C(Br)(CO)CO` was “inactive”; that for `N#CC(Br)Br` was “inactive”.
With `CCC(C)c1ccc(O)cc1` (stereo not given), the concentration at half-maximal activity (AC50) was 82.1 µM (active).
As to `O=C(Oc1ccc(Br)cc1)N1CCN2CCC1CC2`, the outcome was inactive.
For the compound `Oc1ccccc1Cl`, the call was inactive.
For the compound `Clc1ccc(C(c2ccc(Cl)cc2)C(Cl)(Cl)Cl)cc1`, the AC50 was 100 µM (active).
The same measure, in the same setting: the value for `Nc1ccc(N=Nc2ccccc2)cc1` was 67 µM (active).
For the compound `Cc1ccc(N=C=O)cc1N=C=O`, the call was inactive.
Turning to `CCOC(=O)[C@]1(c2ccccc2)Oc2ccccc2[C@@H]1N`, the AC50 was 33 µM (active).
Still for that read-out and setting: the value for `Nc1ccc(Cl)cc1N` was 22.9 µM (active).
For `Nc1ccc(Oc2ccc(N)cc2)cc1`, the call was inactive.
Consider `CCCSC(=O)N(CCC)CCC`, for which the call was inactive.
The same measure, in the same setting: in the case of `ClCCOCCCl` it was “inactive”; in that of `C=CCc1ccc2c(c1)OCO2`, “inactive”; in that of `COP(=S)(OC)SCN1C(=O)c2ccccc2C1=O`, “inactive”.
Consider `COc1cc(C=O)cc2c1[C@H](COC(N)=O)[C@]1(OC(C)=O)ON2C[C@H]2[C@@H]1N2C(C)=O`, for which the compound was classed as inactive.
The same measure, in the same setting: the value for `CN(C)c1ccc(C(=O)c2ccc(N(C)C)cc2)cc1` was “inactive”; that for `N#CC(Br)(Br)C(N)=O` was “inactive”; that for `c1ccc(C2CO2)cc1` (stereo not given) was “inactive”.
Same read-out and setting: the value for `Oc1ccc2ccc3cccc4ccc1c2c34` was “inactive”; that for `C[N+](C)(C)CC1CO1` (stereo not given) was “inactive”.
Regarding `CNC(=O)Oc1cccc2c1OC(C)(C)C2`, the result was inactive.
For `CC(C)(C)C(O)(CCc1ccc(Cl)cc1)Cn1cncn1` (stereo not given), the AC50 was 100 µM (active).
`Brc1ccc(Oc2ccccc2)cc1`: the result was inactive.
Take `Clc1ccc(C(c2ccc(Cl)cc2)C(Cl)Cl)cc1`: the AC50 is 50.6 µM (active).
As for `CCOc1cccc(C2(N3CCN(c4ccccc4)CC3)CCC(C)CC2)c1` (stereo not given), the outcome was inactive.
On the same count and under the same terms, in the case of `CC(C)N(Cc1ccccc1)C(=O)C(C)(C)C` it was “inactive”.
For the compound `C[C@]12C=CC3=C4CCC(=O)C=C4CC[C@H]3[C@@H]1CC[C@@H]2O`, the call was inactive; the AC50 is 100 µM (active) and 44.5 µM (active) and 52.5 µM (active).
`O=C1CCCO1`: the result was inactive.
Regarding `Cn1cc(-c2ccccc2)c(=O)c(-c2cccc(C(F)(F)F)c2)c1`, the call was inactive.
As to `Clc1ccccc1Cl`, the outcome was inactive.
Consider `[As]#[In]`, for which the compound was classed as inactive.
The same measure, in the same setting: the value for `Nc1cc(Cl)cc(C(=O)O)c1Cl` was “inactive”.
